Laboratory results published in PubChem BioAssay (NCI).
The panel holds about 79,000 compounds, 15% with a hit somewhere; the sample as a whole holds those more often. Active and inactive are the calls of the source. Rule as the data show it: active = growth inhibition above about 70%; inactive = the rest.

Experiments:
[1] = NCI Yeast Anticancer Drug Screen. Data for the rad52 strain (AID 147);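 also: 0% = growth of vehicle-treated control cultures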; conditions: S. cerevisiae rad52 mutant growth inhibition, stronger effect = higher value
Method in brief: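 Screen used a yeast mutant impaired in DNA repair. After compound exposure, growth was measured. Values reflect inhibition compared with vehicle-treated cells.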

[2] = NCI Yeast Anticancer Drug Screen. Data for the wt1 strain (AID 149);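 also: 0% = growth of vehicle-treated wt1 cultures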; conditions: S. cerevisiae wt1 strain (SPY 50644) growth inhibition, stronger effect = higher value
Method in brief: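 Using yeast strain wt1, compound-induced growth inhibition was determined against vehicle-treated cultures.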

[3] = NCI Yeast Anticancer Drug Screen. Data for the rad50EPP+ strain (AID 151);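 also: 0% = growth of vehicle-treated control cultures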; conditions: S. cerevisiae rad50 mutant strain, stronger effect = higher value
Method in brief: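 Exposing the rad50EPP+ strain to each compound, growth was compared with vehicle-only cultures to give inhibition.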

[4] = NCI Yeast Anticancer Drug Screen. Data for the mgt1 strain (AID 153); conditions: S. cerevisiae mgt1 mutant growth inhibition, stronger effect = higher value
Method in brief: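 Genetically defined yeast (mgt1) treated with compound; inhibition of growth expressed against vehicle-treated controls.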

[5] = NCI Yeast Anticancer Drug Screen. Data for the rad50 strain (AID 155);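 also: 0% = growth of vehicle-only cultures of the same strain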; conditions: S. cerevisiae rad50 strain growth inhibition, stronger effect = higher value
Method in brief: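 Relative growth inhibition (compound vs vehicle) was measured in yeast with a defined repair-gene alteration.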

[6] = NCI Yeast Anticancer Drug Screen. Data for the mec2-1 strain (AID 157); conditions: S. cerevisiae mec2-1 strain, stronger effect = higher value
Method in brief: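 Readout is yeast growth inhibition, normalised to vehicle-treated controls, in the mec2-1 strain exposed to compound.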

[7] = NCI Yeast Anticancer Drug Screen. Data for the rad14 strain (AID 159);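 also: 0% = growth of vehicle-treated control cultures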; conditions: S. cerevisiae rad14 strain growth inhibition, stronger effect = higher value
Method in brief: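 Screen for anticancer potential: a yeast strain altered in DNA damage repair is grown with compound, and reduced growth is quantified against vehicle controls.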

[8] = NCI Yeast Anticancer Drug Screen. Data for the sgs1 mgt1 strain (AID 161);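 also: 0% = growth of cultures given vehicle only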; conditions: S. cerevisiae sgs1 mgt1 strain, stronger effect = higher value
Method in brief: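 Percent growth inhibition was derived by comparing compound-exposed mutant yeast with vehicle-exposed cultures. The strain carries alterations in DNA damage repair.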

[9] = NCI Yeast Anticancer Drug Screen. Data for the CLN2oe strain (AID 163);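 also: 0% = growth of vehicle-only control cultures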; conditions: S. cerevisiae CLN2oe strain, stronger effect = higher value
Method in brief: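 Values reflect how much compound exposure reduced yeast growth, referenced to vehicle-exposed cells. Assay organism is a strain with a defined genetic change affecting cell-cycle control.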

[10] = NCI Yeast Anticancer Drug Screen. Data for the cln2 rad14 strain (AID 165);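 also: 0% = growth equal to vehicle treated cultures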; conditions: S. cerevisiae cln2 rad14 strain, stronger effect = higher value
Method in brief: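 Relative to vehicle controls, growth inhibition of compound-treated cln2 rad14 yeast was recorded.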

[11] = NCI Yeast Anticancer Drug Screen. Data for the bub3 strain (AID 167); conditions: S. cerevisiae bub3 mutant strain, stronger effect = higher value
Method in brief: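 Screening used yeast with an engineered genetic alteration affecting cell cycle control. Compound-exposed cultures were compared with vehicle cultures, and reduced growth was taken as inhibition.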

[12] = NCI Yeast Anticancer Drug Screen. Data for the wt2 strain (AID 169);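 also: 0% = growth of vehicle-treated yeast cultures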; conditions: S. cerevisiae wt2 strain growth inhibition, stronger effect = higher value
Method in brief: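 Values express reduction in yeast growth under compound treatment, referenced to vehicle-treated cells.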

[13] = NCI Yeast Anticancer Drug Screen. Data for the mlh1 strain (AID 171);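 also: 0% = growth of vehicle-treated control cultures of the same strain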; conditions: S. cerevisiae mlh1 strain growth inhibition, stronger effect = higher value
Method in brief: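 Steps: expose the defined-mutant yeast strain to compound; expose a parallel culture to vehicle; measure growth; express compound effect as inhibition relative to the vehicle culture.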

[14] = NCI Yeast Anticancer Drug Screen. Data for the sgs1 strain (AID 173);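 also: 0% = growth of vehicle-only control cultures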; conditions: S. cerevisiae sgs1 mutant, stronger effect = higher value
Method in brief: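 Treat defined-mutant yeast with compound; measure growth; calculate inhibition relative to vehicle-treated cells.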

[15] = NCI Yeast Anticancer Drug Screen. Data for the mlh1 rad18 strain (AID 175); conditions: S. cerevisiae mlh1 rad18 strain growth inhibition, stronger effect = higher value
Method in brief: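 Test agents were incubated with a yeast strain of defined genotype (DNA damage repair defect). Inhibition of growth was derived by comparison with vehicle-exposed cultures.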

[16] = NCI Yeast Anticancer Drug Screen. Data for the rad18 strain (AID 177); conditions: S. cerevisiae rad18 mutant growth inhibition, stronger effect = higher value
Method in brief: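 A genetically defined yeast mutant impaired in DNA damage repair was treated with test compounds, then its growth was measured against cultures receiving vehicle alone.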

[17] = at 5.0 µM (retest, dose inferred, filed as 0.5)
[18] = at 50.0 µM (retest, dose inferred, filed as 5.0)

Measured: growth inhibition

O=C(NCCCCN1CC2CCCC2C1)C(C1CCCCC1)C1CCCCC1 (stereo unspecified)
inactive: [1]; at 1.2 µM 11% | [1]; at 3.7 µM 12% | [1]; at 11.0 µM 35% | [2]; at 1.2 µM 3% | [2]; at 3.7 µM 6% | [2]; at 11.0 µM 14% | [3]; at 1.2 µM 0% | [3]; at 3.7 µM 1% | [3]; at 11.0 µM 2% | [3]; at 33.0 µM 3% | [3]; at 100.0 µM -3% | [4]; at 1.2 µM 4% | [4]; at 3.7 µM 5% | [4]; at 11.0 µM 40% | [5]; at 1.2 µM 7% | [5]; at 3.7 µM 4% | [5]; [17] 35% | [5]; at 11.0 µM 34% | [5]; at 50.0 µM 67.2% | [6]; at 1.2 µM 13% | [6]; at 3.7 µM 15% | [6]; [17] 17% | [6]; at 11.0 µM 39% | [6]; at 50.0 µM 5.4% | [7]; at 1.2 µM 9% | [7]; at 3.7 µM 12% | [7]; at 11.0 µM 52% | [8]; [17] 23% | [9]; at 1.2 µM 11% | [9]; at 3.7 µM 13% | [9]; at 11.0 µM 32% | [10]; [17] 22% | [10]; at 50.0 µM 43.9% | [11]; at 1.2 µM 10% | [11]; at 3.7 µM 11% | [11]; at 11.0 µM 42% | [11]; at 50.0 µM 61.5% | [12]; at 1.2 µM 2% | [12]; at 3.7 µM 5% | [12]; at 11.0 µM 25% | [13]; at 1.2 µM 7% | [13]; at 3.7 µM 5% | [13]; at 11.0 µM 25% | [14]; at 1.2 µM 9% | [14]; at 3.7 µM 11% | [14]; at 11.0 µM 34% | [15]; [17] 16% | [16]; at 1.2 µM 16% | [16]; at 3.7 µM 23% | [16]; at 11.0 µM 49%
active: [1]; at 33.0 µM 76% | [1]; at 100.0 µM 98% | [2]; at 33.0 µM 75% | [2]; at 100.0 µM 97% | [4]; at 33.0 µM 94% | [4]; at 100.0 µM 98% | [5]; at 33.0 µM 85% | [5]; [18] 94% | [5]; at 100.0 µM 79% | [6]; at 33.0 µM 86% | [6]; [18] 93% | [6]; at 100.0 µM 98% | [7]; at 33.0 µM 97% | [7]; at 100.0 µM 99% | [8]; [18] 90% | [8]; at 50.0 µM 76.7% | [9]; at 33.0 µM 87% | [9]; at 100.0 µM 98% | [10]; [18] 96% | [11]; [17] 94% | [11]; at 33.0 µM 90% | [11]; [18] 99% | [11]; at 100.0 µM 98% | [12]; at 33.0 µM 93% | [12]; at 100.0 µM 98% | [13]; at 33.0 µM 91% | [13]; at 100.0 µM 99% | [14]; at 33.0 µM 94% | [14]; at 100.0 µM 98% | [15]; [18] 96% | [15]; at 50.0 µM 73% | [16]; at 33.0 µM 90% | [16]; at 100.0 µM 98%

CC(CN(C)C)C(=O)/C=C/c1ccc(Cl)c(Cl)c1 (stereo unspecified)
active: [1]; at 33.0 µM 73% | [1]; at 100.0 µM 95% | [2]; at 100.0 µM 85% | [3]; at 100.0 µM 89% | [4]; at 33.0 µM 83% | [4]; at 100.0 µM 98% | [5]; at 50.0 µM 99.2% | [5]; at 100.0 µM 95% | [6]; at 50.0 µM 99.4% | [6]; at 100.0 µM 97% | [7]; at 100.0 µM 96% | [8]; at 50.0 µM 99.6% | [9]; at 100.0 µM 74% | [10]; at 50.0 µM 97% | [11]; [18] 82% | [11]; at 50.0 µM 99.2% | [11]; at 100.0 µM 97% | [12]; at 33.0 µM 70% | [12]; at 100.0 µM 98% | [13]; at 33.0 µM 74% | [13]; at 100.0 µM 98% | [14]; at 33.0 µM 84% | [14]; at 100.0 µM 98% | [15]; at 50.0 µM 99.2% | [16]; at 33.0 µM 84% | [16]; at 100.0 µM 97%
inactive: [1]; at 1.2 µM 7% | [1]; at 3.7 µM 15% | [1]; at 11.0 µM 29% | [2]; at 1.2 µM 4% | [2]; at 3.7 µM 6% | [2]; at 11.0 µM 9% | [2]; at 33.0 µM 24% | [3]; at 1.2 µM 2% | [3]; at 3.7 µM 10% | [3]; at 11.0 µM 27% | [3]; at 33.0 µM 61% | [4]; at 1.2 µM 4% | [4]; at 3.7 µM 3% | [4]; at 11.0 µM 13% | [5]; at 1.2 µM 0% | [5]; at 3.7 µM -3% | [5]; [17] -9% | [5]; at 11.0 µM 20% | [5]; at 33.0 µM 66% | [5]; [18] 3% | [6]; at 1.2 µM 4% | [6]; at 3.7 µM 5% | [6]; [17] 4% | [6]; at 11.0 µM 14% | [6]; at 33.0 µM 48% | [6]; [18] -10% | [7]; at 1.2 µM 6% | [7]; at 3.7 µM 9% | [7]; at 11.0 µM 22% | [7]; at 33.0 µM 50% | [8]; [17] -4% | [8]; [18] 8% | [9]; at 1.2 µM 3% | [9]; at 3.7 µM 5% | [9]; at 11.0 µM 10% | [9]; at 33.0 µM 29% | [10]; [17] -3% | [10]; [18] -7% | [11]; at 1.2 µM 3% | [11]; at 3.7 µM 5% | [11]; [17] -16% | [11]; at 11.0 µM 16% | [11]; at 33.0 µM 69% | [12]; at 1.2 µM 2% | [12]; at 3.7 µM 6% | [12]; at 11.0 µM 14% | [13]; at 1.2 µM 4% | [13]; at 3.7 µM 6% | [13]; at 11.0 µM 15% | [14]; at 1.2 µM 4% | [14]; at 3.7 µM 9% | [14]; at 11.0 µM 25% | [15]; [17] -7% | [15]; [18] -21% | [16]; at 1.2 µM 5% | [16]; at 3.7 µM 15% | [16]; at 11.0 µM 40%
